Screening data: PubChem, National Center for Advancing Translational Sciences (NCATS)
A selection: hits, their analogues and other compounds. The true share with any hit is near 10%.
NIH3T3 tox = Cytotoxic Profiling in NIH 3T3 Cell Line of Diverse Libraries Using Quantitative High-Throughput Screening. NIH 3T3 viability, CellTiter-Glo ATP luminescence, 48-72 h. Potency, µM (series often up to 96.7 µM), hits mostly inhibitors. hit rate 4.3% among 94,000; also: nearly all actives have a fitted effect of over 55% in size
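Cytotoxicity was measured by CellTiter-Glo ATP luminescence after 48 or 72 h compound exposure at 37 °C. Mouse NIH 3T3 fibroblasts were seeded at 400 cells/well and dosed by 23 nL pin transfer.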
FLuc inh = Firefly luciferase inhibition profiling of diverse chemical library using quantitative high-throughput screening; Luciferin 4-monooxygenase (Photinus pyralis), P08659; purified P. pyralis luciferase, luminescence, biochemical; Potency, µM (highest dose often 115 µM), actives largely listed as inhibitors; hit rate 2.5% among 76,000; AID 1347043, 2019; also: nearly all actives have a fitted effect of over 65% in size
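Luminescence read by CCD imager after adding enzyme (10nM final) to wells holding compound, titrated in qHTS. Substrates 10uM each D-luciferin and ATP; buffer 50mM Tris acetate pH 7.5, 10mM Mg acetate, Tween-20, BSA.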
GPT2 inhibitor = Primary qHTS assay for inhibitors of Glutamate pyruvate transaminase 2 (GPT2) | AID 1671188, 2021 | Potency, µM (doses to about 57.7 µM), usual class: inhibitors | Alanine aminotransferase 2 (Homo sapiens), Q8TD30 | hit rate 0.25% among 100,000 | Recombinant GPT2, coupled pyruvate oxidase/HRP Amplex Red fluorescence; also: nearly all actives have a fitted effect of over 60% in size
Target sequence (Q8TD30 whole entry, looked up): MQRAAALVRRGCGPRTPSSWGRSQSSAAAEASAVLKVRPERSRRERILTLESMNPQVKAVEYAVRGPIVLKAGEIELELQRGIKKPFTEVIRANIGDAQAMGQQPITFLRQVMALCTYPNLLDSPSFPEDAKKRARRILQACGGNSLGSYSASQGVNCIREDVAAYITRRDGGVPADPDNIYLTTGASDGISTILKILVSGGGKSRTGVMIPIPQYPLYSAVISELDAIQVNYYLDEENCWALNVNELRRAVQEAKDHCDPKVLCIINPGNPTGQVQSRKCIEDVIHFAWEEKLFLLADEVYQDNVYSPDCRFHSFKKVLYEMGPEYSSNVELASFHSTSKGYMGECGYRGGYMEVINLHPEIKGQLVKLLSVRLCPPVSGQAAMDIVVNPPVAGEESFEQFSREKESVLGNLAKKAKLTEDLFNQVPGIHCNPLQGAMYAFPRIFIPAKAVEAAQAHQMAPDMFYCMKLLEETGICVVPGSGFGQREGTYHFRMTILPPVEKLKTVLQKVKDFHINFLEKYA
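Inhibition is scored from Amplex Red fluorescence generated when pyruvate oxidase and HRP act on pyruvate released by GPT2. Reactions contain 10ng/uL enzyme, 250uM a-KG and 2mM L-alanine and run 30 min at room temperature.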
hNpr1 antagonist = Natriuretic polypeptide receptor (hNpr1) antagonism - Primary qHTS; AID 1347048, 2019; hit rate 1.6% among 76,000; Potency, µM (highest dose often 46.3 µM), most hits filed as inhibitors; HEK293 hNpr1 GloSensor cGMP, ANP-stimulated luminescence; Atrial natriuretic peptide receptor 1 (Homo sapiens), P16066; calls by dose curve; also: nearly all actives have a fitted effect of over 60% in size
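HEK293 cells stably expressing human Npr1 and cGMP GloSensor pGS-40F, loaded 2 h with 2% GloSensor reagent, given compound 30 min at room temperature. Luminescence read before and 20 min after 0.1 nM hNppA.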
HEK cytotox = Cytotoxic Profiling in HEK 293 Cell Line of Diverse Libraries Using Quantitative High-Throughput Screening; HEK 293 viability, ATP luminescence (CellTiter-Glo), 48-72 h; hit rate 6.6% among 94,000; Potency, µM (titrated, usually from 115 µM), hits mostly inhibitors; also: nearly all actives have a fitted effect of over 60% in size
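HEK 293 seeded at 250 cells/well receive compound via pintool. After 48 or 72 hr at 37 degree Celsius, 5% CO2 and 95% humidity, CellTiter-Glo is dispensed and luminescence read following 10 min at room temperature.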
Of the large screens only hits and unclear results are named; the others gave an inactive call; ! = repeats disagree. Unless noted, calls follow the shape of the dose curve; as a rule, active = well fitted curve in the direction sought with a large enough effect; inconclusive = small, poorly fitted or top-dose-only effect, or another doubt; inactive = no such curve, though single readings can be large; an effect the other way counts as inactive or inconclusive.

COc1ccc(Nc2cnc3ccc(N4CCOCC4)nn23)cn1	NIH3T3 tox inconclusive, GPT2 inhibitor inconclusive, HEK cytotox inconclusive
Cc1ccc(S(=O)(=O)NC[C@H]2OC[C@@H](NCC3CC3)[C@@H]2O)cc1	none
CN(CC1CCOCC1)C(=O)NCCc1ccccc1	FLuc inh inconclusive
O=C(OCc1ccccc1)N1CCOCC12CCN(Cc1c[nH]c3ccccc13)CC2	NIH3T3 tox 35.5µM, HEK cytotox 56.2µM
COc1ccccc1CN1CCC2(CC1)OC(=O)N(Cc1ccc(NC(C)=O)cc1)C2(C)c1ccccc1 (centres undefined)	NIH3T3 tox inconclusive, HEK cytotox inconclusive
CC(=O)N1CC2(CCCN(Cc3cc4ccccc4[nH]3)C2)Cc2ccccc21 (centres undefined)	NIH3T3 tox 25.1µM, HEK cytotox inconclusive (no result: FLuc inh, hNpr1 antagonist)
Cc1cc(-c2nc3ncccc3[nH]2)c(C)[nH]1	NIH3T3 tox inconclusive, FLuc inh 40µM, HEK cytotox inconclusive
O=C(c1ccc2ncccc2c1)N1CCC2(CC1)Nc1ccccc1NC2=O	HEK cytotox 89µM
O=C(Nc1ccnn1C1CCN(Cc2ccc(-c3ccccc3)cc2)CC1)C1CC1	NIH3T3 tox 35µM, hNpr1 antagonist inconclusive, HEK cytotox inconclusive
O=C(c1cccc(F)c1)N1CCC(n2cc(-c3nc(-c4ccccc4)no3)nn2)C1 (centres undefined)	NIH3T3 tox inconclusive, HEK cytotox inconclusive
Cc1cccc(C)c1-c1nnc2ccc(C(=O)N3CCOCC3)cn12	none (no result: FLuc inh, hNpr1 antagonist)
O=C(Nc1cccc(F)c1)C1CCCN(Cc2cccc(-c3cccs3)c2)C1 (centres undefined)	NIH3T3 tox inconclusive, HEK cytotox 31.6µM (no result: FLuc inh, GPT2 inhibitor, hNpr1 antagonist)
Cc1noc(C)c1-c1cc2c(cc(-c3ccccc3)n2C)c(-c2cccnc2)n1	NIH3T3 tox inconclusive, GPT2 inhibitor inconclusive, HEK cytotox inconclusive
OCCC1CN(c2ccc(-c3nc(CCCc4ccccc4)no3)cn2)CCO1 (centres undefined)	NIH3T3 tox inconclusive, hNpr1 antagonist inconclusive, HEK cytotox 50.1µM
Cn1cc(CN2CCOc3cc([S+](=O)([O-])Nc4cccnc4)ccc3C2)cn1	NIH3T3 tox 100µM
COc1ccc(-c2cc(-c3ccc(F)cc3)cn3cncc23)cc1	NIH3T3 tox inconclusive, FLuc inh inconclusive, HEK cytotox 100µM
COc1ccc2[nH]c3c(c2c1)CCNC31CCN(C(=O)c2ccc(OC)nc2OC)CC1	HEK cytotox 11.2µM
CC(C)c1nnsc1Cn1ncc(N(C)CCc2ccccc2)cc1=O	NIH3T3 tox inconclusive, HEK cytotox 89.1µM
COCCOC1CCOC2(CCN(C(=O)c3ccoc3)CC2)C1 (centres undefined)	none
CC(C)NC(=O)N1CCN(c2nccc(Nc3ccccc3F)n2)CC1	NIH3T3 tox inconclusive, HEK cytotox 25µM (no result: FLuc inh, hNpr1 antagonist)
CN(C)c1ccc(CN2CCNc3cc(Nc4ccccc4)ncc3C2)cc1	NIH3T3 tox 56.2µM, HEK cytotox inconclusive
CCN1c2cc(C(=O)N3CCN(c4ccccc4)CC3)ccc2C(=O)N2CCCCCC21 (centres undefined)	HEK cytotox 28.2µM
Cn1cc(-c2cnc(Nc3cncnc3)c3c2CCO3)cn1	NIH3T3 tox 100µM
O=C(NC1CC1)c1nc(-c2cc(Cl)cc(Cl)c2)c2ccccn12	HEK cytotox inconclusive
c1cnc2nc(-c3ccsc3)[nH]c2c1	NIH3T3 tox inconclusive, FLuc inh inconclusive, HEK cytotox 126µM!
CC(C)C(=O)N[C@H]1C[C@@H](Cc2cc(COc3ccccc3)on2)C1(C)C	NIH3T3 tox 63µM, FLuc inh inconclusive, hNpr1 antagonist inconclusive, HEK cytotox 40µM
COc1ccc(CN2C(=O)[C@@H]3C[C@@H](CN3C(=O)c3cnccn3)Oc3ccccc32)cc1	NIH3T3 tox inconclusive
CC1=C[C@@H](CNS(=O)(=O)c2cccs2)[C@H](C(C)C)C[C@H]1CC(=O)NCCN1CCOCC1	NIH3T3 tox 25.1µM
Clc1ccccc1CNC[C@H]1Cn2ccnc2CO1	none
COCCNC(=O)C1(C)CN(Cc2ccccc2)Cc2ccc(Nc3ccccc3)nc21 (centres undefined)	NIH3T3 tox inconclusive, HEK cytotox inconclusive
O=C1CCCCC(C(=O)NCc2ccc(F)cc2)N1 (centres undefined)	none
O=C(NC1CCCCC1)C1CCCN(Cc2cccc(-c3cccs3)c2)C1 (centres undefined)	NIH3T3 tox 28.2µM, HEK cytotox inconclusive (no result: FLuc inh, hNpr1 antagonist)
CN(C)C(=O)NC1CCN(c2nccc(Nc3ccccc3Cl)n2)CC1	NIH3T3 tox 28.2µM, HEK cytotox 44.7µM (no result: FLuc inh, hNpr1 antagonist)
O=c1[nH]c(N2CCOCC2)nc2c1CCN(Cc1cccc(C(F)(F)F)c1)CC2	none
COc1ccccc1CNC(=O)C1N(C(C)C)C(=O)C12CCCC2 (centres undefined)	none
CC(=O)N[C@@H]1CN(S(=O)(=O)N2CCOCC2)C[C@H]1c1ccc(C)o1	none
O=C(Nc1cccc(C(F)(F)F)c1)O[C@@H]1CO[C@H]2[C@@H]1OC[C@@H]2Nc1nccc(-c2ccc(-c3ccccc3)cc2)n1	none
CN1CCC(N2CC[C@H](c3nc4ccc(C(F)(F)F)cc4[nH]3)C2)CC1	NIH3T3 tox 89.1µM, HEK cytotox inconclusive
O=C(NCCc1ccccc1)C1CCCCN1Cc1ccc(-c2cccs2)cc1 (centres undefined)	NIH3T3 tox 45µM, HEK cytotox inconclusive (no result: FLuc inh, hNpr1 antagonist)
N#Cc1ccc2nc([C@H]3CCN(Cc4ccc(F)c(F)c4)C3)[nH]c2c1	NIH3T3 tox 31.6µM, HEK cytotox inconclusive
c1cncc(Nc2cc3c(cn2)CN(Cc2cccs2)CCN3)c1	NIH3T3 tox inconclusive, FLuc inh inconclusive, HEK cytotox inconclusive
CC1(C)[C@H](Cc2cc(COc3ccccc3)on2)C[C@@H]1NC1CCC1	NIH3T3 tox 32µM, HEK cytotox 35µM
Cc1cc(C)n(C2CCN(c3nccc(-c4ccccn4)n3)C2)n1 (centres undefined)	FLuc inh 45µM
COCCOC1CCN(C(=O)c2sc(C)nc2C)CC1	FLuc inh 35µM
CN(Cc1ccccc1)C(=O)c1ccnc(-c2nnc3ccc(Nc4ccccc4)nn23)c1	NIH3T3 tox inconclusive, hNpr1 antagonist inconclusive, HEK cytotox 20µM
